Among all 5,500 compounds or so, about 2,000 (36%) were called active. Inconclusive results (about 18%) are left out. Rule as the data show it: active = normalized growth mostly below about 0.91 (no sharp cut-off); inconclusive = no clear call, values can overlap the other calls; inactive = mostly above about 0.92. The list shows a part of the results.
Test: chemical genetic growth profiling, strain panel (AID 1159580);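 also: tested at 20 µM; growth read once vehicle control cultures reached saturation at 30 °C; 1 = growth at the plate median or of vehicle wells; lower values mean less growth of the strain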
Conditions: growth OD

Measured: normalized growth

CC(=O)O[C@]1(C(C)=O)CCC2C3C=C(C)C4=CC(=O)CCC4(C)C3CCC21C (stereo partly specified)
inactive: S. cerevisiae deletion strains, locus YKL009W, strain mrt4, hits give low values 0.963 | S. cerevisiae deletion strains, locus YKL068W, hits give low values 0.98 | S. cerevisiae deletion strains, locus YKL160W, strain elf1, hits give low values 0.955 | S. cerevisiae deletion strains, locus YKL190W, strain CNB1, hits give low values 0.93 | S. cerevisiae deletion strains, locus YKR026C, strain gcn3, hits give low values 0.976 | S. cerevisiae deletion strains, locus YKR091W, strain srl3, hits give low values 0.96 | S. cerevisiae deletion strains, locus YLL026W, hits give low values 0.941 | S. cerevisiae deletion strains, locus YLL041C, strain sdh2, hits give low values 0.969 | S. cerevisiae deletion strains, locus YLR039C, strain RIC1, hits give low values 0.859 | S. cerevisiae deletion strains, locus YLR058C, strain SHM2, hits give low values 0.988 | S. cerevisiae deletion strains, locus YLR102C, strain apc9, hits give low values 0.979 | S. cerevisiae deletion strains, locus YLR113W, strain HOG1, hits give low values 0.949 | S. cerevisiae deletion strains, locus YLR221C, strain rsa3, hits give low values 0.957 | S. cerevisiae deletion strains, locus YLR258W, strain gsy2, hits give low values 0.956 | S. cerevisiae deletion strains, locus YLR262C, strain YPT6, hits give low values 0.859 | S. cerevisiae deletion strains, locus YLR268W, strain sec22, hits give low values 0.913 | S. cerevisiae deletion strains, locus YLR330W, strain CHS5, hits give low values 0.964 | S. cerevisiae deletion strains, locus YLR357W, strain rsc2, hits give low values 0.953 | S. cerevisiae deletion strains, locus YLR370C, strain arc18, hits give low values 0.96 | S. cerevisiae deletion strains, locus YLR371W, strain rom2, hits give low values 0.984 | S. cerevisiae deletion strains, locus YLR384C, strain iki3, hits give low values 0.964 | S. cerevisiae deletion strains, locus YML016C, strain PPZ1, hits give low values 0.992 | S. cerevisiae deletion strains, locus YML032C, strain rad52, hits give low values 0.96 | S. cerevisiae deletion strains, locus YML124C, strain tub3, hits give low values 0.976 | S. cerevisiae deletion strains, locus YMR058W, strain fet3, hits give low values 0.913 | S. cerevisiae deletion strains, locus YMR078C, strain ctf18, hits give low values 0.961 | S. cerevisiae deletion strains, locus YMR125W, strain sto1, hits give low values 0.995 | S. cerevisiae deletion strains, locus YMR129W, hits give low values 0.967 | S. cerevisiae deletion strains, locus YMR205C, strain PFK2, hits give low values 0.888 | S. cerevisiae deletion strains, locus YMR231W, strain pep5, hits give low values 0.967 | S. cerevisiae deletion strains, locus YMR263W, strain SAP30, hits give low values 0.922 | S. cerevisiae deletion strains, locus YMR307W, strain GAS1, hits give low values 0.817 | S. cerevisiae deletion strains, locus YNL067W, strain RPL9B, hits give low values 0.914 | S. cerevisiae deletion strains, locus YNL128W, strain TEP1, hits give low values 0.98 | S. cerevisiae deletion strains, locus YNL153C, strain GIM3, hits give low values 0.929 | S. cerevisiae deletion strains, locus YNL183C, strain NPR1, hits give low values 0.939 | S. cerevisiae deletion strains, locus YNL209W, strain ssb2, hits give low values 0.985 | S. cerevisiae deletion strains, locus YNL248C, strain rpa49, hits give low values 0.958 | S. cerevisiae deletion strains, locus YNL250W, strain rad50, hits give low values 0.938 | S. cerevisiae deletion strains, locus YNL271C, strain bni1, hits give low values 0.949 | S. cerevisiae deletion strains, locus YNL298W, strain CLA4, hits give low values 0.966 | S. cerevisiae deletion strains, locus YNL322C, strain KRE1 (second series), hits give low values 0.972 | S. cerevisiae deletion strains, locus YNL322C, strain KRE1, hits give low values 0.983 | S. cerevisiae deletion strains, locus YNR049C, strain mso1, hits give low values 0.958 | S. cerevisiae deletion strains, locus YNR052C, strain pop2, hits give low values 0.99 | S. cerevisiae deletion strains, locus YOL006C, strain TOP1, hits give low values 0.85 | S. cerevisiae deletion strains, locus YOL012C, strain htz1 0.402 | S. cerevisiae deletion strains, locus YOL147C, strain pex11, hits give low values 0.981 | S. cerevisiae deletion strains, locus YOR001W, strain rrp6, hits give low values 0.947 | S. cerevisiae deletion strains, locus YOR061W, strain CKA2, hits give low values 0.977 | S. cerevisiae deletion strains, locus YOR069W, strain VPS5, hits give low values 0.998 | S. cerevisiae deletion strains, locus YOR070C, strain gyp1, hits give low values 0.967 | S. cerevisiae deletion strains, locus YOR080W, strain dia2, hits give low values 0.953 | S. cerevisiae deletion strains, locus YOR083W, strain WHI5, hits give low values 0.9 | S. cerevisiae deletion strains, locus YOR106W, strain vam3, hits give low values 0.877 | S. cerevisiae deletion strains, locus YOR136W, strain idh2, hits give low values 0.971 | S. cerevisiae deletion strains, locus YOR144C, strain elg1, hits give low values 0.985 | S. cerevisiae deletion strains, locus YOR231W, strain MKK1, hits give low values 0.961 | S. cerevisiae deletion strains, locus YOR265W, strain rbl2, hits give low values 0.954 | S. cerevisiae deletion strains, locus YOR290C, strain snf2, hits give low values 0.969 | S. cerevisiae deletion strains, locus YOR316C, strain cot1, hits give low values 0.979 | S. cerevisiae deletion strains, locus YPL051W, strain arl3, hits give low values 0.922 | S. cerevisiae deletion strains, locus YPL055C, strain LGE1, hits give low values 0.828 | S. cerevisiae deletion strains, locus YPL106C, strain sse1, hits give low values 1.05 | S. cerevisiae deletion strains, locus YPL240C, strain hsp82, hits give low values 0.963 | S. cerevisiae deletion strains, locus YPL241C, strain CIN2, hits give low values 0.982 | S. cerevisiae deletion strains, locus YPL256C, strain CLN2, hits give low values 0.915 | S. cerevisiae deletion strains, locus YPR119W, strain clb2, hits give low values 0.983 | S. cerevisiae deletion strains, locus YPR141C, strain kar3, hits give low values 0.972 | S. cerevisiae deletion strains, locus YPR163C, strain tif3, hits give low values 0.983 | S. cerevisiae deletion strains, locus YPR167C, strain met16, hits give low values 0.977
active: S. cerevisiae deletion strains, locus YKL085W, strain MDH1 (second series), hits give low values 0.908 | S. cerevisiae deletion strains, locus YKL085W, strain MDH1, hits give low values 0.908 | S. cerevisiae deletion strains, locus YKR001C, strain vps1, hits give low values 0.81 | S. cerevisiae deletion strains, locus YLL001W, strain dnm1, hits give low values 0.886 | S. cerevisiae deletion strains, locus YLR027C, strain aat2, hits give low values 0.919 | S. cerevisiae deletion strains, locus YLR262C, strain YPT6 (second series), hits give low values 0.699 | S. cerevisiae deletion strains, locus YLR320W, strain mms22, hits give low values 0.864 | S. cerevisiae deletion strains, locus YLR342W, strain FKS1 (second series), hits give low values 0.759 | S. cerevisiae deletion strains, locus YLR342W, strain FKS1, hits give low values 0.768 | S. cerevisiae deletion strains, locus YLR418C, strain cdc73, hits give low values 0.627 | S. cerevisiae deletion strains, locus YML120C, strain ndi1, hits give low values 0.906 | S. cerevisiae deletion strains, locus YMR223W, strain ubp8, hits give low values 0.888 | S. cerevisiae deletion strains, locus YNL071W, strain lat1, hits give low values 0.822 | S. cerevisiae deletion strains, locus YNL233W, strain BNI4, hits give low values 0.862 | S. cerevisiae deletion strains, locus YNL307C, strain MCK1, hits give low values 0.714 | S. cerevisiae deletion strains, locus YOR184W, strain ser1, hits give low values 0.746 | S. cerevisiae deletion strains, locus YOR270C, strain vph1, hits give low values 0.718 | S. cerevisiae deletion strains, locus YPL078C, strain atp4, hits give low values 0.855 | S. cerevisiae deletion strains, strain wtn01, hits give low values 0.881 | S. cerevisiae strains, strain wild type, hits give low values 0.88

From PubChem BioAssay AID1159580 (chemical genetic matrix, 2015)
